The text below walks through data of PubChem BioAssay (NCI).

The panel holds about 79,000 compounds, 15% with a hit somewhere; the sample as a whole holds those more often. A number with no mark means an inactive call. Active and inactive are the calls of the source. Rule as the data show it: active = growth inhibition above about 70%; inactive = the rest.

The nature of this test: NCI Yeast Anticancer Drug Screen. Data for the rad52 strain (AID 147).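 Also: 0% = growth of vehicle-treated control cultures.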 Particulars: S. cerevisiae rad52 mutant growth inhibition, stronger effect = higher value. Here is the method:
Growth inhibition of yeast strains with defined genetic alterations is measured as a screen for potential anti-cancer activity. Selected strains with alterations in DNA damage repair or cell cycle control were exposed to compounds and growth inhibition was measured relative to vehicle treated controls. The strain used in this assay is rad52

On to `C1=CCN([B-](c2ccccc2)[C+]2CCCCC2)C=C1`, for which the growth inhibition is -3% (at 1.2 µM); -4% (at 3.7 µM); 1% (at 11.0 µM); 58% (at 33.0 µM); 98% (active) (at 100.0 µM).
In the same order, the values of `CC1C(c2ccccc2)SC(=N)N1C` (stereo not given) are -1%, -3%, -2%, -1% and -4%.
As to `Cc1cc(C)c2[s+]snc2c1`, the growth inhibition runs as follows: (at 1.2 µM) 12%; (at 3.7 µM) 7%; (at 11.0 µM) 16%; (at 33.0 µM) 29%; (at 100.0 µM) 54%.
For `CC(C)N(CCCNc1c2ccccc2nc2cccc([N+](=O)[O-])c12)C(C)C`, in that order: 51%, 87% (active), 95% (active), 97% (active) and 98% (active).
With `O=C(CCCN1CCC(Nc2ccc(F)cc2)(c2nnnn2C2CCCCC2)CC1)c1ccc(F)cc1`, the growth inhibition is 14% (at 1.2 µM); 2% (at 3.7 µM); 19% (at 11.0 µM); 24% (at 33.0 µM); 98% (active) (at 100.0 µM).
For `CC/C(=C(\c1ccccc1)c1ccc(OCC[N+](C)(C)C)cc1)c1ccccc1`, in that order: 0%, 68%, 99% (active), 99% (active) and 99% (active).
In the same order, the values of `CO[C@@]1([C@@H](Cl)c2ccccc2)C(=O)N(C)/C(=C\c2ccccc2)C(=O)N1C` are 0%, 1%, 3%, 7% and 8%.
For `COc1ccc(C(C)c2cc3c(cc2OCC(C)=O)OCO3)cc1` (stereo not given), in that order: -3%, 0%, 1%, -1% and 73% (active).
